Source: PubChem (National Center for Advancing Translational Sciences (NCATS))
In the library only some 19% were active in any assay of this set; here they are far more common.
DT40 TDP1 CPT: growth inhibition of DT40 Tdp1-/-;hTDP1 cells with camptothecin (screen for TDP1 inhibitors); chicken DT40 Tdp1-/-;hTDP1 cells + 20 nM CPT, ATP luminescence, 48 h; Potency, µM (titrated, usually from 46.2 µM), usual class: inhibitors; hit rate 12% among 420,000; AID 686979; further: nearly all actives have a fitted effect of over 55% in size
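Chicken DT40 Tdp1-/- cells stably complemented with human TDP1 were seeded at 400 cells/well in medium containing 20 nM camptothecin, exposed to pin-transferred compounds, and grown at 37 °C for at least 48 hr. Viability was read as ATP luminescence.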
SW480 rereplic: inducers of DNA re-replication in SW480 colon cancer cells | hit rate 1.8% among 340,000 | SW480 DNA re-replication, Hoechst DNA content imaging, 48 h | Potency, µM (series often up to 46.1 µM), hits mostly activators | AID 624297; further: nearly all actives have a fitted effect of over 55% in size
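Quantitative HTS format with DMSO vehicle controls; 48 hr drug incubation at 37 C, then 40 min Hoechst staining and scanning imager measurement at 405 nm excitation.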
MCF10A rerep: induces DNA re-replication in MCF 10a normal breast cells; MCF 10A DNA re-replication, Hoechst nuclear intensity, 48 h; Potency, µM (top dose mostly 46.1 µM), hits mostly activators; hit rate 2.9% among 350,000; further: nearly all actives have a fitted effect of over 50% in size
Chronic BCR inh: inhibitors of chronic active B-cell receptor signaling | hit rate 0.05% among 340,000 | ABC-DLBCL IkBa-CBG/CBR reporter, luminescence ratio, 4 h | Potency, µM (top dose mostly 46.1 µM), hits mostly inhibitors; active means well fitted inhibition curve with a large enough effect in the signal ratio, with a control signal flat, not every such curve was filed as active; inconclusive means small, poorly fitted or top-dose-only effect, or effect the other way, or a change in a side signal; the % refers to the signal ratio
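TMD8 ABC-DLBCL cells carrying doxycycline-inducible green luciferase fused to IkappaBalpha plus unfused red luciferase were exposed to compounds (up to 46 uM) for 4 hrs at 37C. Activity came from the overlap-corrected green/red luminescence ratio.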
IL-1B inflam inh: inhibitors of inflammasome signaling (IL-1 beta secretion); THP-1 LPS/ATP IL-1B secretion, AlphaLISA, 16 h; active compounds read low; activity change, % at 57.5 µM; hit rate 4.7% among 360,000; in the data active means activity change below about -50%; inconclusive means mostly about -30% to -49%
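THP-1 cells pretreated 1 hr with compounds (up to 57.5 uM final), then stimulated with LPS (250 ng/mL final) plus ATP (1.25 mM final); secreted IL-1B measured by AlphaLISA after 16 hr, decreased signal indicating inhibition.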
TDP1 cell noCPT: qHTS for Inhibitors of human tyrosyl-DNA phosphodiesterase 1 (TDP1): qHTS in cells in absence of CPT; DT40 Tdp1-/- hTDP1 cells, no CPT, ATP luminescence, 48 h; AID 686978, 2013; hit rate 15% among 420,000; Potency, µM (top dose mostly 46.2 µM), most hits filed as inhibitors; further: nearly all actives have a fitted effect of over 55% in size
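A cellular qHTS used chicken DT40 cells lacking endogenous Tdp1 but carrying stably transfected human TDP1. Compounds were applied without camptothecin, and cell growth kinetics were judged by ATP-dependent luminescence after ≥48 hr.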
Each line names hits and unclear results; the compound was inactive in the other large screens. Unless noted, the call rests on the fitted dose curve; in most records, active means well fitted curve in the direction sought with a large enough effect; inconclusive means small, poorly fitted or top-dose-only effect, or another doubt; inactive means no such curve, though single readings can be large; an effect the other way counts as inactive or inconclusive.

COC(=O)c1cc(NC(=S)Nc2cc(Cl)cc(Cl)c2)cc(C(=O)OC)c1	DT40 TDP1 CPT 18µM, MCF10A rerep inconclusive, IL-1B inflam inh -81, TDP1 cell noCPT inconclusive
Cc1ccc(S(=O)(=O)NN=CC2(c3ccccc3)CC2)cc1	none (no result: SW480 rereplic, MCF10A rerep, Chronic BCR inh)
CCCCNC(=S)N1CCN(c2nc3ccccc3s2)CC1	DT40 TDP1 CPT inconclusive, IL-1B inflam inh inconclusive, TDP1 cell noCPT inconclusive
COc1cc(CCC(=O)NCc2ccc3c(c2)OCO3)cc(OC)c1OC	none
COCc1cc(=O)[nH]c(Nc2nc3ccccc3o2)n1	DT40 TDP1 CPT 10µM, SW480 rereplic inconclusive, MCF10A rerep inconclusive, Chronic BCR inh inconclusive, TDP1 cell noCPT 8.91µM
CCCn1c(N)c(N(CCOC)C(=O)CSc2c(Cl)cccc2Cl)c(=O)[nH]c1=O	none
Cc1cc(C)c2c(=O)[nH][nH]c2n1	DT40 TDP1 CPT inconclusive (no result: Chronic BCR inh)
COc1ccc(Br)cc1C(=O)Nc1cccc(-c2nnc(-c3ccco3)o2)c1	DT40 TDP1 CPT 23.1µM, IL-1B inflam inh inconclusive, TDP1 cell noCPT inconclusive (no result: Chronic BCR inh)
Cn1cc(-c2nc3cnc(Oc4ccccc4)nc3n(Cc3cccs3)c2=O)c2ccccc21	none (no result: SW480 rereplic, MCF10A rerep, Chronic BCR inh, IL-1B inflam inh)
Cc1ccccc1CNC(=O)C(C)n1nc(C)n2c(cc3occc32)c1=O (configuration not stated)	none (no result: SW480 rereplic, MCF10A rerep, Chronic BCR inh, IL-1B inflam inh)
CCC(CC)CN1C(Nc2ccccc2)=NC[C@@H]1CC(C)C	DT40 TDP1 CPT inconclusive, Chronic BCR inh inconclusive, TDP1 cell noCPT inconclusive
Cc1ccc(S(=O)(=O)N2CCN(C(=O)COC(=O)CSc3ccc(C)c(C)c3)CC2)c(C)c1	none
Oc1c(C(c2ccc(Cl)cc2)N2CCOCC2)sc2nc(-c3ccco3)nn12 (configuration not stated)	none (no result: SW480 rereplic, MCF10A rerep, IL-1B inflam inh)
C/C(=N\Nc1cc(C)nc(NCc2ccccc2)n1)c1cccc([N+](=O)[O-])c1	DT40 TDP1 CPT 8.2µM, TDP1 cell noCPT 2.9µM
CC(=O)N1c2ccc(S(=O)(=O)N3CCC(C(=O)N4CCCCC4)CC3)cc2CC1C (configuration not stated)	DT40 TDP1 CPT inconclusive, TDP1 cell noCPT inconclusive
CCC/C=C(\CCC)C(NS(=O)(=O)c1cccc2cccnc12)c1ccc(C(=O)OC)cc1 (configuration not stated)	DT40 TDP1 CPT inconclusive, SW480 rereplic inconclusive, MCF10A rerep inconclusive, TDP1 cell noCPT 23.1µM
COc1ccc(C(=O)C2CCCN(Cc3cnc(N4CCOCC4)s3)C2)c(OC)c1 (configuration not stated)	TDP1 cell noCPT 16µM
COc1ccc(C2C=C(c3ccccc3)Nc3nc(NC(=O)/C=C/c4ccccc4OC)nn32)cc1 (configuration not stated)	DT40 TDP1 CPT 5.8µM, TDP1 cell noCPT 2.6µM (no result: SW480 rereplic, MCF10A rerep, Chronic BCR inh, IL-1B inflam inh)
O=C(CC12CC3CC(CC(C3)C1)C2)Nc1nncs1	Chronic BCR inh inconclusive, IL-1B inflam inh inconclusive
CC(=O)N1CC2(CC(c3ccccc3F)=NO2)CN1c1ccc(Cl)cc1 (configuration not stated)	DT40 TDP1 CPT inconclusive, TDP1 cell noCPT inconclusive (no result: SW480 rereplic, MCF10A rerep, Chronic BCR inh)
Cc1ccc(S(=O)(=O)N(CC(=O)N2CCN(c3ccc(F)cc3)CC2)C2CCCCC2)cc1	DT40 TDP1 CPT inconclusive, TDP1 cell noCPT 21µM
Cc1nc(N2CCC(C(N)=O)CC2)c2nnn(Cc3ccccc3)c2n1	none
CCC(=O)Nc1nc2cc(OC)ccc2s1	DT40 TDP1 CPT inconclusive, TDP1 cell noCPT 18.4µM
CCOC(=O)C(NC(=O)c1ccccc1)(OCc1ccc(F)cc1)C(F)(F)F (configuration not stated)	TDP1 cell noCPT 18µM
CNc1nc(-c2c(C)[nH]c3ccc(OC)cc23)cs1	Chronic BCR inh inconclusive, TDP1 cell noCPT inconclusive
O=C1c2ccccc2C2N1CCCN2C(=O)c1sc2ccccc2c1Cl (configuration not stated)	DT40 TDP1 CPT 18µM, TDP1 cell noCPT 16µM (no result: SW480 rereplic, MCF10A rerep, Chronic BCR inh)
O=c1c(-c2cc(F)cc(F)c2)nc2cnc(N3CCOCC3)nc2n1C1CC1	none (no result: SW480 rereplic, MCF10A rerep, Chronic BCR inh, IL-1B inflam inh)
COc1ccc(C(=O)c2ccccc2C(=O)c2ccccc2)cc1	DT40 TDP1 CPT inconclusive, TDP1 cell noCPT 16µM (no result: Chronic BCR inh)
Cc1ccc(OCc2ccc(C#N)cc2)c(C(=O)c2cc(C#N)c(=O)n(C3CC3)c2)c1	none
